# Counter-ions that a name gives are not always drawn.
# How the values were obtained:
# Settings in all cases: incubation time: 27 h, anaerobic, 37 °C;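 for the amine columns active = adjusted P below 0.05 in both replicates with a change the same way and a mean fold change under 0.8 or over 1.25; inactive = the rest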
# [1] = system: Clostridium sporogenes DSM 1664; experiment: growth (OD595) fold change vs plate DMSO controls (fold change (ratio)); higher = more growth
# Outline: (§1)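 Growth is calculated as fold change against the median of the DMSO control wells on each plate. Readings at 595 nm from anaerobic mGAM cultures (96-well, 27 h, 37 °C) were blank-subtracted, background-corrected with 20 µM compound solutions in water, and converted to OD by a calibration factor of 5. Fold changes above 1.5 were recorded as NA, and results are means of 2 biological replicates.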
# [2] = system: Escherichia coli IAI1; experiment: as above
# Outline: as §1
# [3] = system: Klebsiella aerogenes DSM 30053; experiment: as above
# Outline: as §1
# [4] = system: Ruminococcus gnavus DSM 108212; experiment: as above
# Outline: as §1
# [5] = system: Klebsiella aerogenes DSM 30053; experiment: fold change of Histamine concentration vs plate DMSO controls (fold change (ratio)); higher = more amine produced, active = hit call of the paper (significant change in both replicates, either direction)
# Outline: (§2)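 In 80 µL wells, cultures of four gut bacterial strains in mGAM started at OD 0.1 before a 1:1 dilution and grew anaerobically at 37 °C for 27 h. Compounds were added to 20 µM final, except sweeteners at 50 µM final. After extraction of whole cultures with cold acetonitrile/methanol plus 0.1% formic acid and centrifugation, amines were measured by LC–triple-quadrupole MS in dynamic MRM mode against external calibration curves, with within-batch drift correction. Values give fold change over DMSO controls on the same plate, averaged across 2 biological replicates.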
# [6] = system: Clostridium sporogenes DSM 1664; experiment: fold change of Tryptamine concentration vs plate DMSO controls (fold change (ratio)); higher = more amine produced, active = hit call of the paper (significant change in both replicates, either direction)
# Outline: as §2
# [7] = system: Ruminococcus gnavus DSM 108212; experiment: as above
# Outline: as §2
# [8] = system: Escherichia coli IAI1; experiment: fold change of Putrescine concentration vs plate DMSO controls (fold change (ratio)); higher = more amine produced, active = hit call of the paper (significant change in both replicates, either direction)
# Outline: as §2
# [9] = system: Klebsiella aerogenes DSM 30053; experiment: as above
# Outline: as §2
# [10] = system: Escherichia coli IAI1; experiment: fold change of Cadaverine concentration vs plate DMSO controls (fold change (ratio)); higher = more amine produced, active = hit call of the paper (significant change in both replicates, either direction)
# Outline: as §2
# [11] = system: Klebsiella aerogenes DSM 30053; experiment: as above
# Outline: as §2
# [12] = system: Ruminococcus gnavus DSM 108212; experiment: fold change of 2-Phenylethylamine concentration vs plate DMSO controls (fold change (ratio)); higher = more amine produced, active = hit call of the paper (significant change in both replicates, either direction)
# Outline: as §2
Structure (SMILES),growth [1],growth [2],growth [3],growth [4],fold change of Histamine concentration [5],fold change of Tryptamine concentration [6],fold change of Tryptamine concentration [7],fold change of Putrescine concentration [8],fold change of Putrescine concentration [9],fold change of Cadaverine concentration [10],fold change of Cadaverine concentration [11],fold change of 2-Phenylethylamine concentration [12]
Cc1cccc(C)c1NC(=O)CC12CCCN1CCC2 [Pilsicainide Hydrochloride] (20 µM),0.937,1.04,1.01,1.04,0.986 (inactive),0.995 (inactive),1.05 (inactive),1.05 (inactive),0.984 (inactive),1.03 (inactive),0.98 (inactive),1.06 (inactive)
O=C(O)CNC(=O)C(CS)Cc1ccccc1 (stereo not drawn) [Thiorphan] (20 µM),1.06,1.02,1.05,0.855,0.964 (inactive),1.22 (inactive),1.04 (inactive),0.969 (inactive),0.983 (inactive),0.956 (inactive),1.02 (inactive),1.02 (inactive)
COC(=O)Nc1nc2cc(C(=O)c3ccccc3)ccc2[nH]1 [Mebendazole] (20 µM),1.04,1,1.11,0.629,0.962 (inactive),0.982 (inactive),1.01 (inactive),1.03 (inactive),0.987 (inactive),0.998 (inactive),1 (inactive),1.03 (inactive)
Cc1ccc(O)c([C@H](CCN(C(C)C)C(C)C)c2ccccc2)c1 [Tolterodine tartrate] (20 µM),0.996,1.24,1.04,1.14,0.956 (inactive),1.01 (inactive),0.997 (inactive),1.27 (inactive),1.01 (inactive),0.926 (inactive),1 (inactive),0.994 (inactive)
CCCOc1ccc(C(=O)OCCN(CC)CC)cc1N [Proparacaine hydrochloride] (20 µM),1.19,1.08,1.14,1.03,0.892 (inactive),1.09 (inactive),1.08 (inactive),1.13 (inactive),0.98 (inactive),0.971 (inactive),1.04 (inactive),1.14 (inactive)
O=c1oc2ccccc2c(O)c1Cc1c(O)c2ccccc2oc1=O [Dicumarol] (20 µM),0.886,0.961,1.04,0.883,1 (inactive),0.989 (inactive),0.949 (inactive),0.993 (inactive),1 (inactive),1.01 (inactive),1.01 (inactive),1.02 (inactive)
Cc1cccc(Nc2ccccc2C(=O)O)c1C [Mefenamic acid] (20 µM),1.08,0.988,0.961,1.03,1.05 (inactive),0.983 (inactive),1.01 (inactive),1.01 (inactive),0.998 (inactive),0.976 (inactive),0.995 (inactive),0.982 (inactive)
CNCCCC12CCC(c3ccccc31)c1ccccc12 [Maprotiline hydrochloride] (20 µM),1.03,1.01,0.999,1.09,0.982 (inactive),0.973 (inactive),0.913 (inactive),1.02 (inactive),1.01 (inactive),1.03 (inactive),1.01 (inactive),0.884 (inactive)
CCN(CC)CCOC(=O)C(Cc1cccc2ccccc12)CC1CCCO1 (stereo not drawn) [Nafronyl oxalate] (20 µM),0.946,1.01,0.993,1,0.982 (inactive),0.969 (inactive),1.01 (inactive),1.01 (inactive),1 (inactive),1.03 (inactive),0.996 (inactive),1.01 (inactive)
CC(C)NNC(=O)c1ccncc1 [Iproniazide phosphate] (20 µM),1.05,1.13,1.09,1.06,0.977 (inactive),1.06 (inactive),1 (inactive),1.13 (inactive),1.01 (inactive),0.987 (inactive),1 (inactive),0.994 (inactive)
N#Cc1ccc(C(c2ccc(C#N)cc2)n2cncn2)cc1 [Letrozole] (20 µM),1.05,1.02,0.996,1.12,1.07 (inactive),0.988 (inactive),1.01 (inactive),1.03 (inactive),1.01 (inactive),0.964 (inactive),0.992 (inactive),1.02 (inactive)
CC(=O)N[C@@H](CCC(N)=O)C(=O)O [Acetyl-L-glutamine] (20 µM),1.04,0.982,0.977,1.12,1.03 (inactive),0.997 (inactive),1.02 (inactive),0.98 (inactive),1 (inactive),0.977 (inactive),0.99 (inactive),1.05 (inactive)
NS(=O)(=O)c1cc(C(=O)O)c(NCc2ccco2)cc1Cl [Furosemide] (20 µM),0.941,1.01,1.04,1.22,0.987 (inactive),0.964 (inactive),1.01 (inactive),1.04 (inactive),0.984 (inactive),0.995 (inactive),0.988 (inactive),0.964 (inactive)
CC=C(C)C(=O)OC1C(OC(C)=O)C2(CO)C(O)CC3(C)C(=CCC4C5(C)CCC(OC6OC(C(=O)O)C(OC7OC(CO)C(O)C(O)C7O)C(O)C6OC6OC(CO)C(O)C(O)C6O)C(C)(CO)C5CCC43C)C2CC1(C)C (stereo not drawn) [Beta-Escin] (20 µM),0.94,1,1.01,1.01,1.01 (inactive),0.988 (inactive),0.982 (inactive),0.986 (inactive),0.994 (inactive),1.01 (inactive),1 (inactive),0.953 (inactive)
CC(=O)CC(c1ccccc1)c1c(O)c2ccccc2oc1=O (stereo not drawn) [Warfarin] (20 µM),1.08,1.21,0.97,1.12,1 (inactive),1.05 (inactive),0.84 (inactive),1.22 (inactive),0.989 (inactive),0.958 (inactive),0.984 (inactive),0.758 (inactive)
CCN(CC)CC(=O)Nc1c(C)cccc1C [Lidocaine hydrochloride] (20 µM),0.845,0.973,0.979,0.66,1.08 (inactive),1.01 (inactive),1.01 (inactive),0.95 (inactive),1.01 (inactive),0.975 (inactive),0.988 (inactive),1.05 (inactive)
Cc1c(N)c(=O)n(-c2ccccc2)n1C [Ampyrone] (20 µM),1.01,0.995,0.983,0.854,0.947 (inactive),1.07 (inactive),0.901 (inactive),0.975 (inactive),0.992 (inactive),1.03 (inactive),1.01 (inactive),0.926 (inactive)
NS(=O)(=O)Cc1noc2ccccc12 [Zonisamide] (20 µM),0.883,1.01,0.994,1.01,1.02 (inactive),1.07 (inactive),0.863 (inactive),1.07 (inactive),1.01 (inactive),1.05 (inactive),1 (inactive),0.806 (inactive)
O=C(O)CN(CCN(CC(=O)O)CC(=O)O)CCN(CC(=O)O)CC(=O)O [Pentetic acid] (20 µM),1.27,1.04,1.04,1.05,1.08 (inactive),1.02 (inactive),1.01 (inactive),0.998 (inactive),1.02 (inactive),0.992 (inactive),0.989 (inactive),0.997 (inactive)
COc1cc(Nc2c(C#N)cnc3cc(OCCCN4CCN(C)CC4)c(OC)cc23)c(Cl)cc1Cl [Bosutinib] (20 µM),0.991,0.99,1.05,1.16,0.973 (inactive),0.96 (inactive),0.942 (inactive),1.02 (inactive),1 (inactive),1.02 (inactive),1.01 (inactive),0.989 (inactive)
CN(C)CC/C=C1\c2ccccc2CSc2ccccc21 [Dosulepin hydrochloride] (20 µM),1.07,0.99,0.968,0.844,0.887 (inactive),1.17 (inactive),0.961 (inactive),1.03 (inactive),0.941 (inactive),1.01 (inactive),1.06 (inactive),0.952 (inactive)
CCCCC(CC)CN1C(=O)[C@@H]2[C@H](C1=O)[C@@H]1C=C[C@H]2C1 (mixture of isomers) (20 µM),1.03,1.02,1.06,1.02,0.925 (inactive),0.978 (inactive),1.05 (inactive),0.993 (inactive),0.987 (inactive),1.02 (inactive),1 (inactive),1.06 (inactive)
COc1c(Cl)ccc(Cl)c1C(=O)O (20 µM),1.05,1.02,1.03,1.19,0.99 (inactive),0.999 (inactive),0.997 (inactive),1.01 (inactive),1.01 (inactive),1.03 (inactive),1.01 (inactive),0.995 (inactive)
Cc1nccn1CC1CCc2c(c3ccccc3n2C)C1=O (stereo not drawn) [Ondansetron hydrochloride] (20 µM),0.937,0.997,0.989,1.08,1.01 (inactive),1.03 (inactive),1.01 (inactive),1.05 (inactive),0.978 (inactive),1.01 (inactive),0.995 (inactive),1.01 (inactive)
